Assay results reported in publication PMC4552634, “A New Set of Chemical Starting Points with Plasmodium falciparum Transmission-Blocking Potential for Antimalarial Drug Discovery” (PLoS ONE, 2015).
About 3,200 (25%) of roughly 13,000 compounds showed an effect of 50% or more. The list shows a part of the results.

system: P. falciparum stage V gametocytes; design: BacTiter-Glo ATP luminescence viability of purified stage V gametocytes in 384-well plates, per cent inhibition versus DMSO; conditions: 48 h, 5 µM; inhibitor

First: COc1ccc(C)c(Nc2ccnc(Nc3ccc(-c4cnc[nH]4)cc3)n2)c1 [TCMDC-138695]
Second: Cc1[nH]nc2cc(Nc3ccnc(Nc4ccc(CN5CCOCC5)cc4)n3)ccc12 [TCMDC-138633]
The “% Inhibition” value of the first is lower: -34.59% for the first, 14.24% for the second.

Compared with `CC(C)(C)NC(=O)COC(=O)c1c2c(nc3ccccc13)C(=Cc1ccc3c(c1)OCO3)CCC2` [TCMDC-125143], `O=C(Nc1cccc(-c2ccc(-c3nc4ccccc4[nH]3)cc2)c1)Nc1ccc2c(c1)OCO2` [TCMDC-133164] is lower in “% Inhibition” value: 31.31% for the first, -3.868% for the second.

First: CC(C)CCN(Cc1cncn1Cc1cccc(Cl)c1)C(=O)c1cncc(-c2ccccc2)c1 [TCMDC-132465]
Second: CCCNC(=O)c1cncc(-c2ccc(CNC(CC)c3ccccc3)cc2)c1 (centres unmarked) [TCMDC-134238]
The “% Inhibition” value of the first is higher: 21.61% for the first, -1.576% for the second.

Going from `Cc1cc2c(cc1C(F)(F)F)N(C(=O)Nc1cnc(OCCN(C)C)c(C(F)(F)F)c1)CC2` [TCMDC-139848] to `CC(C)(C)OC(=O)NCc1ccc(Nc2nnc(-c3cccc(OCC(=O)NCc4cc(C(F)(F)F)cc(C(F)(F)F)c4)c3)o2)cc1` [TCMDC-134993], the “% Inhibition” value rises from 26.2% to 101.9%.

Compared with `O=C(NCc1ccccc1)NC1CCN(c2ccnc3cc(Cl)ccc23)C1` (centres unmarked) [TCMDC-133402], `COc1ccc(NC(=O)NC2CCN(c3ccnc4cc(Cl)ccc34)C2)cc1` (centres unmarked) [TCMDC-133647] is lower in “% Inhibition” value: -15.46% for the first, -25.5% for the second.

Going from `c1cncc(CCNCc2cccc(-c3csc(-c4nc5ccccc5[nH]4)c3)c2)c1` [TCMDC-132878] to `O=C(CCc1cnc[nH]1)Nc1cccc(-c2cccc(-c3nc4ccccc4[nH]3)c2)c1` [TCMDC-132151], the “% Inhibition” value rises from -19.07% to 78.34%.

Going from `O=C(Cc1cnc[nH]1)Nc1cccc(-c2ccc(-c3nc4ccc(C(F)(F)F)cc4[nH]3)cc2)c1` [TCMDC-136952] to `Cc1cccc2[nH]c(-c3ccc(-c4cccc(NC(=O)Cc5cnc[nH]5)c4)cc3)nc12` [TCMDC-136942], the “% Inhibition” value rises from -24.24% to 73.44%.

First: CC(C)N1CCN(C(CN2CCN(CCCOc3ccc4ccccc4c3)CC2)c2ccc(F)cc2)CC1 (centres unmarked) [TCMDC-135495]
Second: O=c1ccc2ccc(F)c3c2n1CC3CN1CCC(NCc2cccc(-c3ccccc3F)c2)CC1 (centres unmarked) [TCMDC-134405]
The “% Inhibition” value of the first is higher: 83.07% for the first, -31.68% for the second.

Going from `O=C(Nc1cccc(-c2ccc(CN3CCC(O)CC3)cc2)c1)c1cccc(Cl)c1` [TCMDC-132645] to `Cc1cccc2[nH]c(-c3ccc(-c4cccc(NC(=O)CCc5cnc[nH]5)c4)cc3)nc12` [TCMDC-132153], the “% Inhibition” value rises from -15.01% to 72.28%.

Going from `O=C(CCc1cnc[nH]1)Nc1cccc(-c2ccc(-c3nc4ccccc4[nH]3)cc2)c1` [TCMDC-132155] to `O=C(CCc1cnc[nH]1)Nc1ccc(-c2cccc(-c3nc4ccccc4[nH]3)c2)cc1` [TCMDC-132150], the “% Inhibition” value falls from 31.89% to 3.081%.

Compared with `Cc1cccc2[nH]c(-c3cccc(-c4ccc(NC(=O)CCc5cnc[nH]5)cc4)c3)nc12` [TCMDC-132159], `Cc1cccc2[nH]c(-c3cccc(-c4ccc(NC(=O)Cc5cnc[nH]5)cc4)c3)nc12` [TCMDC-136951] is higher in “% Inhibition” value: -12.17% for the first, 17.26% for the second.

First: CCOC(=O)NCC(=O)Nc1cccc(-c2cccc(-c3nc4c(C)cccc4[nH]3)c2)c1 [TCMDC-137048]
Second: C#CCCC(=O)Nc1cccc(-c2cccc(-c3nc4c(C)cccc4[nH]3)c2)c1 [TCMDC-136857]
The “% Inhibition” value of the first is lower: -2.875% for the first, 61.5% for the second.

Going from `Cc1cccc2[nH]c(-c3cccc(-c4cccc(NC(=O)Nc5ccccc5)c4)c3)nc12` [TCMDC-133152] to `Cc1cccc2[nH]c(-c3cccc(-c4cccc(NC(=O)Cc5cnc[nH]5)c4)c3)nc12` [TCMDC-136950], the “% Inhibition” value rises from -23.55% to -8.646%.

First: Cc1cccc2[nH]c(-c3cccc(-c4cccc(NC(=O)CCc5cnc[nH]5)c4)c3)nc12 [TCMDC-132158]
Second: O=C(NCc1ccc(C(F)(F)F)cc1)c1cccc(-c2nnc(-c3cccc(-c4cncnc4)c3)o2)c1 [TCMDC-134944]
The “% Inhibition” value of the first is lower: -23.69% for the first, 18.23% for the second.

First: O=C(CSc1ccccn1)Nc1c(F)cccc1F [TCMDC-123935]
Second: CC(=O)NCCNCc1cccc(C(=O)NCc2cccc(C(F)(F)F)c2)c1 [TCMDC-140900]
The “% Inhibition” value of the first is lower: 16.99% for the first, 22.07% for the second.

Compared with `O=C(NC1CCCCC1)C1CCCN(C(=O)c2ccc(O)c(-c3ccc(Cl)c(Cl)c3)c2)C1` (centres unmarked) [TCMDC-140884], `Cc1ccccc1C1CCN(C2CCC(NC(=O)/C=C/c3cccc(Cl)c3Cl)CC2)CC1` (centres unmarked) [TCMDC-133519] is lower in “% Inhibition” value: 5.577% for the first, -94.66% for the second.

Going from `Cc1c(Cc2ccccc2)c(=O)oc2c(C)c3c(cc12)CN(CC(C)c1ccccc1)CO3` (centres unmarked) [TCMDC-125127] to `CC(C)(C)OC(=O)NCc1ccc(Nc2nnc(-c3cccc(C(=O)NCCC(c4ccccc4)c4ccccc4)c3)o2)cc1` [TCMDC-134989], the “% Inhibition” value rises from 34.31% to 99.36%.

Compared with `O=c1cc(NCCCNCc2sc(Br)nc2Br)[nH]c2ccccc12` [TCMDC-140422], `Cc1sc2nc(CN3CCCC3)nc(-n3c(NCCO)nc4ccccc43)c2c1C` [TCMDC-124811] is higher in “% Inhibition” value: -16.17% for the first, 45.04% for the second.

Compared with `OC(c1ccc(Cl)cc1)(c1ccc(Cl)cc1)C(c1ccc(Cl)cc1)n1ccnc1` (centres unmarked) [TCMDC-125069], `CN1CCN(c2cccc(-c3nnc(-c4cccc(OCC(=O)NCc5ccc(C(F)(F)F)cc5)c4)o3)c2)CC1` [TCMDC-134943] is lower in “% Inhibition” value: 44.24% for the first, 0.9055% for the second.

First: Cc1cccc(Cl)c1Nc1nnc(-c2cccc(C(=O)NC[C@@H]3CC[C@H]4C[C@@H]3C4(C)C)c2)o1 [TCMDC-135040]
Second: CC(C)(C)OC(=O)NCc1ccc(Nc2nnc(-c3cccc(C(=O)NCc4cc(C(F)(F)F)cc(C(F)(F)F)c4)c3)o2)cc1 [TCMDC-135229]
The “% Inhibition” value of the first is lower: -14.01% for the first, 97.34% for the second.

`CN1CCN(c2cccc(-c3nnc(-c4ccc(OCC(=O)NCc5cccc(C(F)(F)F)c5)c([N+](=O)[O-])c4)o3)c2)CC1` [TCMDC-134941] was tested, and the “% Inhibition” value was -68.92%.
